Results taken from PMC4336329 (PLoS ONE, 2015).
Screen size: about 310,000 compounds; about 2,200 (0.71%) showed an effect of 50% or more. Effects have a minus sign here. What follows is part of a selection rich in strong results, with near analogues and random picks from the rest.

biological target: human ether-à-go-go-related gene (hERG) potassium channel (human, UniProt Q12809); assay: primary screen, population patch clamp on CHO cells stably expressing hERG; higher = less effect of the substance
Sequence (Q12809 whole entry, looked up): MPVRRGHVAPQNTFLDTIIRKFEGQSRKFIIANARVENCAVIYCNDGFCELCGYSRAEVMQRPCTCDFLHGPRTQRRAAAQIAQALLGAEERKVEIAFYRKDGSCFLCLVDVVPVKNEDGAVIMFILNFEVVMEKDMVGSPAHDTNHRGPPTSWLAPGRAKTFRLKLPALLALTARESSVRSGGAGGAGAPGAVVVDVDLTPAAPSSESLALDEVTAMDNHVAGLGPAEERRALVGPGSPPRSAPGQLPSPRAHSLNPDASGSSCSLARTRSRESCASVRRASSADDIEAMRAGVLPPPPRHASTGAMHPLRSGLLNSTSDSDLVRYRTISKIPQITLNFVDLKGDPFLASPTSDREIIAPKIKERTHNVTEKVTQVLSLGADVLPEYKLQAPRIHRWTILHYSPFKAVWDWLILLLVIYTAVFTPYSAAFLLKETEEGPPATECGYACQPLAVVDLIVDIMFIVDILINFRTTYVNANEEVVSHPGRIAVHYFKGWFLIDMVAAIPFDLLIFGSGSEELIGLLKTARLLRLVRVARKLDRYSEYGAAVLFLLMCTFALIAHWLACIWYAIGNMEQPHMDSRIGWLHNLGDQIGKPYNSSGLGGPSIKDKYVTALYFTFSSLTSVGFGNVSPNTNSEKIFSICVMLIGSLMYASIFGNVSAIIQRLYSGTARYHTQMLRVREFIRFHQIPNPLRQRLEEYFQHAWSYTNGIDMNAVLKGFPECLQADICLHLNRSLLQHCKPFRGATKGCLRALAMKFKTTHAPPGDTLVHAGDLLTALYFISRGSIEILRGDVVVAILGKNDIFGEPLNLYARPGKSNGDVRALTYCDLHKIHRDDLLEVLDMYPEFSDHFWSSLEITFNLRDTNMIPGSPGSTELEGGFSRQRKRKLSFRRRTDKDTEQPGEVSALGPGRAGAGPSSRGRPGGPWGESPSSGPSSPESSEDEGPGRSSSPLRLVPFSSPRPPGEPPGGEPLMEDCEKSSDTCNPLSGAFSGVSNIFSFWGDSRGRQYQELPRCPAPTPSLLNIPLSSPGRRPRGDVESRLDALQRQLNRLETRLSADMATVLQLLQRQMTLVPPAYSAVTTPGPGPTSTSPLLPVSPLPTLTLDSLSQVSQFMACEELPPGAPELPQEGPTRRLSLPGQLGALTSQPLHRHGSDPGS

Row | SMILES | hERG current change (%, negative = inhibition) at 1uM [%]
1 | CCN(CC)CC(=O)Nc1ccc(Cl)cc1C(=O)c1ccccc1 | 6.87
2 | Cc1ccc(N(CC(O)CN2CCCCC2)S(=O)(=O)c2ccccc2[N+](=O)[O-])cc1 (stereo not shown) | -48.8
3 | CCOC(=O)C(Cc1ccccc1)(NC(C)=O)C(=O)OCC | 14.4
4 | COCC(C)n1c(C)cc(C(=O)CN2c3cccc4cccc(c34)S2(=O)=O)c1C (stereo not shown) | 7.82
5 | Cc1c(O[C@@H]2O[C@H](CO)[C@@H](O)[C@H](O)[C@H]2O)ccc2c1oc(=O)c1ccccc12 | 16.9
6 | O=C(CCS(=O)(=O)Cc1ccccc1)N1CCN(c2ccccc2)CC1 | -5.53
7 | CC1(C)Cc2c(cnn2-c2ccc(F)cc2)C(NC(=O)C2=NNC(=O)CC2)C1 (stereo not shown) | -52.1
8 | COCCNC(=S)NC12CC3CC(CC(C3)C1)C2 | 11.3
9 | COc1ccc(/C=N/NC(=O)C2c3ccccc3Oc3ccccc32)c(OC)c1 | 11.6
10 | N#Cc1c(NC(=O)CSc2nc3ccccc3s2)sc2c1CCCC2 | 9.38
11 | OCC1(Cc2cccc(C(F)(F)F)c2)CCN(Cc2cc(F)cc(F)c2)CC1 | 4.2
12 | CC1CCC(C(C)C)C(OC(=O)Cn2c(COc3ccccc3)[n+](C)c3ccccc32)C1.[Cl-] (stereo not shown) | -54
13 | COC(=O)c1sc(NC(=O)c2cc(-c3ccccc3)nc3ccccc23)c(C#N)c1C | -6.75
14 | COc1ccc(-n2c(=O)c3c4c(sc3n3c(=S)[nH]nc23)CCC4)cc1 | 9.01
15 | CC1CN(C(=O)CCC(=O)NCCCN2CCC(Cc3ccccc3)CC2)c2cc(Cl)ccc2O1 (stereo not shown) | -62.2
16 | CSc1ccc(C2CC(=O)Nc3nc(SC)[nH]c(=O)c32)cc1 (stereo not shown) | 17
17 | O=C(CN1CCN(c2ccc(Cl)cc2)CC1)Nc1ccc(F)cc1 | -28.1
18 | COCc1cc(CN2CCN(Cc3ccsc3)C(CCO)C2)ccc1OC (stereo not shown) | -56.6
19 | COc1cccc(/C=N/NC(=O)NC23CC4CC(CC(C4)C2)C3)c1O | 6.53
20 | COc1cccc(-c2nc(CS(=O)(=O)CC(=O)NCCCN3CCc4ccccc4C3)c(C)o2)c1 | -56.3
21 | CCOC(=O)C1(CC2CCCCO2)CCN(Cc2ccc(OC)cc2F)CC1 (stereo not shown) | -19.8
22 | C[C@@H]1CN(Cc2nc(Cc3ccccc3F)no2)C[C@H](C)O1 | 8.68
23 | Cc1ccc(C(=O)N/C(=C\c2cn(C)c3ccccc23)C(=O)NCCCn2ccnc2)cc1 | 13.5
24 | CCCCCCCOC(=O)c1nc(Cl)c(Cl)c(N)c1Cl | 0.504
25 | Cc1cc(C)c(CN2CCN(Cc3ccc(C)o3)C(CCO)C2)c(-n2cccn2)c1 (stereo not shown) | -70.9
